Our source for the activity change values is PubChem BioAssay AID743279 (National Center for Advancing Translational Sciences (NCATS), 2014).

SMILES strings stand for the structures. In all, about 360,000 compounds went through this assay and about 17,000 (4.7%) were called active. Another 5% or so got no clear call; they are omitted. The full list was thinned out, with actives kept by preference. A number with no mark means an inactive call. Rule as the data show it: active = activity change below about -50%; inconclusive = mostly about -30% to -49%; inactive = weaker than that.
% is scaled to controls: 0 for no effect and ±100 for the full control effect.

This test can be described thus: qHTS for Inhibitors of Inflammasome Signaling: IL-1-beta AlphaLISA Primary Screen. The note with it: THP-1 LPS/ATP IL-1B secretion, 16 h; at 57.5 µM, hits give low values. Put shortly: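 Secreted IL-1B measured by AlphaLISA bead assay after 16 h compound exposure of THP-1 cells; compounds (final up to 57.5 uM) added 1 h before LPS (250 ng/mL) and ATP (1.25 mM) stimulation; lower signal means less secretion.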
On the technique in general: In qHTS, concentration-response curves come from the screen itself.
In the case of `O=C(Cc1ccc(S(=O)(=O)N2CCOCC2)s1)NCCC(c1ccccc1)c1ccccc1`, the activity change is 17%.

In the case of `CC(=O)Nc1cc(-c2cccc(CO)c2)cn2c(-c3cccc(C(F)(F)F)c3)cnc12`, the activity change is -13.6%.

On to `CN(CC(=O)NCc1ccncc1)S(=O)(=O)c1ccc(Br)cc1`, for which the activity change is 11.2%.

For `COc1ccc(/C(C)=N\NC(=O)c2ccc(-c3ccccc3)cc2)c(F)c1`, the activity change was 7.94%.

For `c1ccc(C(c2ccccc2)N2CCN(Cc3nnnn3C3CCCCC3)CC2)cc1`, the activity change is 20.1%.

Regarding `COc1cc(CC(=O)NCc2cccs2)cc(OC)c1OC`, the activity change is 0%.

Take `O=C1N=C(N2CCOCC2)S/C1=C\C=C/c1ccccc1`: the activity change was -18%.

Consider `CCC(C)(C)n1nnnc1C(c1ccc(OC)c(OC)c1)N1CCN(C(=O)c2ccco2)CC1` (stereo not given), for which the activity change is 1.37%.

With `O=[N+]([O-])c1ccccc1/C=C/CN1CCCC(CO)C1` (stereo not given), the activity change is -11.3%.

Consider `Brc1c(CSc2nncc3ccccc23)nc2ccccn12`, for which the activity change is -74% (active).

`O=C(OCc1ccccc1)N1CCC2CC1c1ccc(-c3ccc4c(c3)OCO4)cc12` (stereo not given): the activity change was 20%.

`N#Cc1c(-c2ccc(F)cc2)nc(-c2ccccc2)[nH]c1=O`: the activity change was 8.84%.

With `Cc1cccc(N(C(=O)c2sc(C)nc2C)C(C(=O)NCC2CCCO2)c2ccccc2)c1` (stereo not given), the activity change is 17.8%.

`FC(F)(F)c1nc(-c2ccccc2)ncc1-c1nnnn1-c1ccccc1`: the activity change was -66.2% (active).

In the case of `CC(=O)OCC(C)n1c(=O)c2ccccc2n1C(C)=O` (stereo not given), the activity change was 21.8%.

As for `COc1ccc(/C=N/NC(=O)CNC(=O)c2ccc(S(=O)(=O)N3CCCC3)cc2)c(OC)c1`, the activity change was 16.6%.

With `CCN(CC)CCN(C(=O)c1cc(Cl)sc1Cl)c1nc2cc3c(cc2s1)OCO3`, the activity change is 0%.

For the molecule `O=C1CCC(C(=O)OCC(=O)Nc2ccc(OC(F)F)cc2)=NN1`, the activity change was -2.22%.

For `Cc1ccc2c(N)c(C(=O)c3ccccc3)sc2n1`, the activity change is -69.1% (active).

For the molecule `Cc1ccccc1S(=O)(=O)NC(=O)C1(C)CCN1C(=O)C1(c2ccccc2)CCCC1` (stereo not given), the activity change was 31.4%.

Regarding `O=C(Nc1ccc(NC(=O)c2ccc3c(c2)OCO3)cc1)c1cccc(Cl)c1`, the activity change was 9.41%.

`CCOC(=O)C1CCCN(C(=O)c2ccc(N(C)C)cc2)CC1` (stereo not given): the activity change was 14.2%.

Take `CSc1ncnc2c1ncn2CCCNCC1CCCCC1`: the activity change was 16.5%.

For the molecule `N#CCCC(C#N)(c1cccnc1)N1CCOCC1` (stereo not given), the activity change is 2.31%.

As for `COC(=O)CNS(=O)(=O)c1ccc(OC)cc1`, the activity change is -22.2%.

With `CCNC(=O)C1CCCN(C(=O)c2cc(F)ccc2C)CC1` (stereo not given), the activity change was 26.6%.

Turning to `CCN(C(=O)COC(=O)c1ccccc1O)c1cccc2ccccc12`, the activity change is -54.8% (active).

With `COc1cc(C(O)c2nc(-c3cnn(C)c3)cs2)ccc1F` (stereo not given), the activity change is 25.9%.

Regarding `Cc1ccc(-c2nn(-c3ccccc3)cc2C(=O)NCCCN2CCCC2=O)cc1`, the activity change was 0%.

With `CCCC(=O)N1CCC1(C)C(=O)NS(=O)(=O)c1ccc(Cl)cc1` (stereo not given), the activity change was 26%.

With `CC(=O)N1CC(C)c2scc(C)[n+]2-c2ccccc21` (stereo not given), the activity change was -71.4% (active).

Consider `CCc1nc(SCC(=O)NNC(=O)c2ccc(C)cc2)c2ccccc2n1`, for which the activity change is -0.629%.

Take `CC(C)CC[n+]1ccn(C2=C([O-])c3ccccc3C(=O)/C2=N\S(=O)(=O)c2ccccc2)c1`: the activity change was -50.7% (active).

For the molecule `CCC(=O)Nc1nc(OC)cc(OC)n1`, the activity change is 5.6%.

As for `COc1cccc(CN(C)C(=O)CC[C@H]2O[C@@H](n3cnc4c(NC(=O)c5ccccc5)ncnc43)[C@H](O)[C@@H]2O)c1`, the activity change was -16.9%.

On to `O=C(OCCOc1ccccc1Cl)c1cc(S(=O)(=O)N2CCCCC2)ccc1N1CCOCC1`, for which the activity change is 11.6%.

As to `Cc1cc(C)n(CC(=O)Nc2ccc([N+](=O)[O-])cc2)n1`, the activity change was 15.4%.

As for `CCn1c(/C=C/Nc2ccccc2)[n+](CC)c2ccc(C(=O)OCC(F)(F)F)cc21`, the activity change was -98.2% (active).

Turning to `N#Cc1nc(COc2ccc(Cl)cc2)oc1N1CCCC1`, the activity change is -69.8% (active).

As for `CCN(C(=O)CSc1nnc2ccccn12)C1CCS(=O)(=O)C1` (stereo not given), the activity change was -2.9%.

Turning to `COc1ccc(CCCNC(=O)C2Cc3c(-c4cccc(C(N)=O)c4)ccnc3O2)cc1` (stereo not given), the activity change is 34.7%.

`C[C@@]12C(=O)N(c3cccc(Br)c3)C(=O)N1[C@H](c1ccc(Cl)cc1)[C@@H]1C(=O)N(C3CCCCC3)C(=O)[C@@H]12`: the activity change is -60.3% (active).

For `CC(C)C1CCN(C(=O)C2CCC(=O)N(C3CCCCCC3)C2)CC1` (stereo not given), the activity change was -3.63%.

As for `O=C(CC(c1ccccc1)c1ccccc1)NCC(O)c1ccc([N+](=O)[O-])cc1` (stereo not given), the activity change was -69.4% (active).

Consider `CCOC(=O)[C@]12CCC=C1N(Cc1ccccc1)C(=O)[C@H](CC(=O)N1CCCC1)C2`, for which the activity change was 48.2%.

Turning to `COc1ccc(S(=O)(=O)N(C)C)cc1NC(=O)COC(=O)c1n[nH]c2ccccc12`, the activity change is -8.2%.

Turning to `COc1ccc(C(=O)COC(=O)COc2ccc(C)c(C)c2)cc1`, the activity change is 6.77%.

Regarding `CN1CCN(c2ccc(NC(=O)c3cc(Cl)c4c(c3)OCCO4)cc2)CC1`, the activity change was -19%.

With `COc1cc2c(=O)n(C)c3ccccc3c2cc1OC`, the activity change is -24.4%.

With `O=S(=O)(NCCc1csc(-c2ccccc2)n1)c1cccnc1`, the activity change is 41.8%.

With `Cc1ccc(NC(=O)CN(C)C(=O)c2cccc(S(=O)(=O)N3CCCC3)c2)cc1`, the activity change was 8.98%.

`O=c1cc(CN2CCCCCCC2)c2c(ccc3ccccc32)o1`: the activity change was 25.6%.

For the molecule `OC[C@@H]1CN(Cc2ccc(F)cc2)C[C@H](n2cnc3c(NC4CCCC4)ncnc32)O1`, the activity change was 0%.

Consider `CC(C(=O)NC1CCCC1)N1CCN(S(=O)(=O)c2ccccc2Cl)CC1` (stereo not given), for which the activity change was -3.55%.

Regarding `O=C(Nc1ccc(F)cc1)Nc1nnc([C@H]2C[C@H](O)[C@@H](CO)O2)s1`, the activity change is -12.8%.
